Measured values as given in PubChem BioAssay AID1662 (Broad Institute, 2009).
Several values for one entry are separate records, joined by “and”; a condition that tells them apart may be missing. Equal entries are not always repeated. The campaign covered roughly 300,000 compounds. About 4,000 (1.3%) were called active. What follows is part of a selection rich in actives, with near analogues and random picks from the rest. A number with no mark means an inactive call.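 Rule for the calls: active = mean replicate score, as percent of positive control median, at least 50; inconclusive = mean below 50 but one replicate at or above 50; inactive = mean and every replicate below 50.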

Assay: S. pyogenes SKKanGAS growth inhibitors in kanamycin, primary screen, streptokinase expression inhibitor project, SKKanGAS strain, BacTiter-Glo luminescence (AID 1662);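 note: strain carries kanamycin resistance gene driven by streptokinase promoter and grows in 40 µg/ml kanamycin; loss of luminescence reflects streptokinase promoter inhibition or plain growth inhibition; 0% = median of DMSO wells and 100% = positive control at its reference dose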
Settings: 6 h, at 7.5 µM, active compounds read high
For C[C@H](NC(=O)c1nc[nH]c1C(=O)N[C@@H](C)C(=O)OC(C)(C)C)C(=O)OC(C)(C)C, the inhibition was 1.23%.
Work on Cc1nc2c(-c3ccccc3)c(C)[nH]n2c(=O)c1Cl yielded an inhibition of 18.8%.
COc1ccc2nc(NC(=O)NC3CCCCC3)sc2c1 gave an inhibition of -5.74%.
For CCOC(=O)C1=C(c2ccc(OC)cc2)C(=O)c2ccccc2C1=O, the inhibition was 54.9% (active).
In the case of NC(=O)NC(=O)CSc1nc2cc([N+](=O)[O-])ccc2n1-c1cccc(C(F)(F)F)c1, the inhibition is reported as 97.7% (active).
For COc1ccc(NC(=O)CN2C(=O)CSc3ccc(S(=O)(=O)N4CCC(C)CC4)cc32)cc1, the inhibition was 10.8%.
Molecule Cc1cc(Cl)c2oc(C(=O)N(C)C(C)c3ccccn3)c(C)c2c1 (centres undefined) has an inhibition of 8.03%.
For CC1=CC=CN2C1=NC(=O)CC2(C)C(=O)N(CC(=O)NC1CCCC1)c1ccccc1C (centres undefined), the inhibition was 1.46%.
In the case of COc1ccc(C(=O)NC(=S)N2CCCCC2c2cccnc2)cc1OC (centres undefined), the inhibition is reported as 5.87%.
With COc1cc2c(cc1NC(=O)COC(=O)/C=C/c1ccccc1)oc1ccccc12 the inhibition was -12.9%.
Nc1nc(NC(=O)/C=C/c2ccccc2)nn1-c1ccccc1 gave an inhibition of -11.5%.
CN1CCN(C(=O)CCc2nc(-c3ccc(Cl)cc3)no2)CC1 showed an inhibition of -5.8%.
For C=CCn1c(SCC(=O)/C(C#N)=C(\C)N)nc2sc(C)c(C)c2c1=O, the inhibition was 58.1% (active).
Work on CCCNC(=O)C(=O)Nc1cc2c3c(c1)CCC(=O)N3CCC2 yielded an inhibition of -4.99%.
COc1ccccc1OCCNc1cc(N2CCOCC2)ccc1[N+](=O)[O-] showed an inhibition of -5.71%.
In the case of O=C(Nc1ncc([N+](=O)[O-])s1)C1COc2ccccc2O1 (centres undefined), the inhibition is reported as -8.31%.
O=C(CNC(=O)c1ccc(Br)o1)Nc1ccccc1 showed an inhibition of -5.14%.
O=C(NCCCN1CCOCC1)c1cc(-c2ccccc2F)no1 showed an inhibition of 26.3%.
For CC1CCCCC1NC(=O)CCS(=O)(=O)c1ccc2c(c1)NC(=O)CO2 (centres undefined), the inhibition was 6.59%.
With CO/N=C/CC(=O)c1ccc(OC)cc1 the inhibition was -3.09%.
Work on CCC(=O)Nc1ccc(-c2ccc(N3CCCCC3)nn2)cc1 yielded an inhibition of 1.15%.
For CCOC(=O)NNc1cc(C(F)(F)F)ccn1, the inhibition was 0.731%.
In the case of O=[N+]([O-])c1ccc(NCCCO)c(C(F)(F)F)c1, the inhibition is reported as 0.29%.
With Cc1ccc2c(c1)c1ncnc(N3CCc4ccccc4C3)c1n2C the inhibition was 47.1%.
Molecule COc1ccc(OCC(=O)NCCS(=O)(=O)N2CCN(c3ccc(F)cc3)CC2)cc1 has an inhibition of -2.54%.
Work on CC1CC(=O)N(CC(=O)Nc2cccc(Cl)c2)c2ccccc2S1(=O)=O (centres undefined) yielded an inhibition of -1.88%.
In the case of O=C(CCCCCn1c(=S)[nH]c2cc3c(cc2c1=O)OCO3)N1CCN(c2ccc(F)cc2)CC1, the inhibition is reported as 4.31%.
C[C@@H]1CC[C@]2(O[C@@H](CCO)C[C@H](O)[C@H]2O)O1 gave an inhibition of -1.49%.
CC(=O)Nc1ccc(/C=N/NC(=O)c2cccs2)cc1 gave an inhibition of 5.44%.
In the case of Cc1ccc(C2Nc3cccc4cccc(c34)N2)cc1, the inhibition is reported as 9.05%.
CC(=O)c1cccc(NC(=O)C2CCN(C(=O)c3ccccc3Cl)CC2)c1 gave an inhibition of -0.79%.
For C=CCn1c(C23CC4CC(CC(C4)C2)C3)n[nH]c1=S, the inhibition was 1.54%.
In the case of O=C(COC(=O)c1ccc(Oc2ccccc2)cc1)Nc1nnc(-c2ccccc2)o1, the inhibition is reported as 79.8% (active).
With CC(C)c1ccc2c(c1)c(SC(C)(C)C)c(CC(C)(C)C(=O)O)n2Cc1ccc(Cl)cc1 the inhibition was 109% (active).
In the case of COc1ccc2[nH]c3c(=O)n(Cc4ccco4)cnc3c2c1, the inhibition is reported as 17.1%.
COc1cccc(CSc2nc3nc(C)cc(C)n3n2)c1 showed an inhibition of 3.04%.
O=C(Nc1ccc(C(=O)N2CCCCC2)cc1)c1cccc([N+](=O)[O-])c1 showed an inhibition of 6.65%.
Work on COc1ccc(Sc2nc(-c3ccccc3)ncc2OC)cc1 yielded an inhibition of 0.835%.
Work on CCNc1nc(NC(C)C)nc(N2CC(=O)N(CC(=O)OCC)C2=N)n1 yielded an inhibition of 0.266%.
CS(=O)(=O)c1ccc(-c2nnn(CC(=O)Nc3ccc4c(c3)OCCO4)n2)cc1 gave an inhibition of -16.5%.
COc1ccccc1/C=N/Nc1nc(C)c(C(C)=O)s1 showed an inhibition of -9.03%.
Molecule O=C(Cc1ccc(S(=O)(=O)N2CCOCC2)s1)NCCOc1ccccc1F has an inhibition of 2.98%.
Cc1ccc(NC(=S)NC(=O)c2ccc(-c3ccccc3)cc2)cc1 showed an inhibition of 9.46%.
With CCCCC(=O)NNC(=S)NC(=O)C(c1ccccc1)c1ccccc1 the inhibition was 85.9% (active).
COc1cccc(NS(=O)(=O)c2ccc(-c3coc(C)n3)cc2)c1 showed an inhibition of 2.27%.
Clc1ccc(-c2cc(C3CCNCC3)[nH]n2)c(Cl)c1 gave an inhibition of 7.25%.
In the case of COCC1CCN(C(=O)CCc2nnc(C3(c4ccc(Cl)cc4)CCC3)o2)C1 (centres undefined), the inhibition is reported as 49.5% (active).
With O=C(CN1C(=O)/C(=C\c2ccccc2F)SC1=S)Nc1nc2ccccc2s1 the inhibition was 94.2% (active).
In the case of CCc1nn(CCCN2CCN(c3cccc(Cl)c3)CC2)c(=O)n1CCOc1ccccc1, the inhibition is reported as -2.67% and -3.29%.
For COc1cc(NS(=O)(=O)c2ccc3ccccc3c2)c2ncccc2c1, the inhibition was 85% (active).
CC(CNc1ccc([N+](=O)[O-])cc1)NC(=O)c1ccccc1Br (centres undefined) gave an inhibition of -0.0993%.
For Oc1c(CN2CCN(c3ccc(F)cc3)CC2)cc(Cl)c2cccnc12, the inhibition was 81.2% (active).
Molecule O=C(Nc1ccccc1)N1CCN(C(=O)Nc2ccccc2)CC1 has an inhibition of 3.57%.
With COc1cccc(/C=N/NC(=O)c2[nH]nc3c2CCc2ccccc2-3)c1O the inhibition was 79% (active).
With CCOc1ccc(CN(C)C(=O)c2ccc(=O)[nH]c2)cc1 the inhibition was 1.34%.
For Cc1ccc(-n2ncc3c2CC(C)(C)CC3NC(=O)Cc2c(C)noc2C)cc1 (centres undefined), the inhibition was -4.1%.
For CCc1ccc2c(c1)C1(NN=C(c3ccccc3)S1)C(=O)N2 (centres undefined), the inhibition was 96.7% (active).
CCOC(=O)C1=C(C)Nc2sc(C(=O)c3ccc(Br)cc3)c(N)c2C1c1ccc(C(=O)OC)cc1 (centres undefined) showed an inhibition of 22%.
Oc1ccc(N=Nc2nccs2)c(O)c1 showed an inhibition of 3.07%.
For COc1ccc(CC(=O)N/N=C/c2cc([N+](=O)[O-])cc(Br)c2O)cc1, the inhibition was 61.6% (active).
Molecule O=C(CN1C(=O)S/C(=C\c2ccccc2F)C1=O)NCCCn1ccnc1 has an inhibition of 2.35%.
In the case of COc1cccc(N2CC(NS(=O)(=O)c3ccc(Cl)cc3)CC2=O)c1 (centres undefined), the inhibition is reported as 3.83%.
In the case of O=c1[nH][nH]c(C(F)(F)F)c1C=NCc1ccccc1Cl, the inhibition is reported as -1.93%.
Molecule COc1ccc(CCNC(=O)CSc2nc3[nH]ncc3c(=O)n2-c2cccc(C(F)(F)F)c2)cc1OC has an inhibition of -2.08%.
For CC(C)=CCCC1(C)C=Cc2c(ccc3c2[nH]c2cc(O)c(C)cc23)O1 (centres undefined), the inhibition was 112% (active).
For COc1cc2c(cc1OC)C(c1cccc([N+](=O)[O-])c1)=NCC2, the inhibition was -3.25%.
In the case of C=CCNc1nc(N)c([N+](=O)[O-])c(NC2CCCCC2)n1, the inhibition is reported as 6.03%.
CCOC(=O)c1c(-c2ccccc2)oc2cc(Br)c(O)cc12 showed an inhibition of 12.5%.
With Cc1nc2ccc(S(=O)(=O)N(C)CC(=O)NC(C)c3ccccc3)cc2s1 (centres undefined) the inhibition was -15%.
Work on COc1ccc(Cl)cc1NC(=O)CN(C)Cc1ccc(OC)c(OC)c1 yielded an inhibition of 19.7%.
In the case of C=CC1=C(C(=O)O)N2C(=O)[C@@H](NC(=O)/C(=N/OCC(=O)O)c3csc(N)n3)[C@H]2SC1, the inhibition is reported as 109% (active).
O=C(c1cc2ccccc2o1)N1CCN(c2cccc(C(F)(F)F)c2)CC1 showed an inhibition of 0.601%.
In the case of COC(=O)N/N=C/c1c[n+]([O-])c2ccccc2[n+]1[O-], the inhibition is reported as 50.6% (active).
CC(C)(C)n1nnc(CCc2nnn(C(C)(C)C)n2)n1 gave an inhibition of -4.02%.
For COc1cccc(/C(C)=N/Nc2ncc(Cl)cc2Cl)c1, the inhibition was -4.25%.
Work on CC1(C)Cc2c(sc(NC(=O)C(=O)NCC3CCCO3)c2C(=O)O)CO1 (centres undefined) yielded an inhibition of 2.62%.
CCN(CC(=O)Nc1cc(Cl)ccc1C)C(=O)CN1C(=O)NC2(CCCC2)C1=O showed an inhibition of 9.28%.
In the case of O=C(c1ccco1)N1CCN(C(=O)c2cc(-c3ccccc3F)no2)CC1, the inhibition is reported as 63.3% (active).
In the case of C=Cc1ccc(C(=O)N2CCCC(CCC(=O)N3CCN(c4ccccn4)CC3)C2)cc1 (centres undefined), the inhibition is reported as 4.83%.
With COc1cc(-c2nnc(NC(=O)C3=COCCO3)o2)cc(OC)c1OC the inhibition was 2.37%.
COC(=O)Cc1ccc(Oc2ncc(C(F)(F)F)cc2Cl)cc1 showed an inhibition of -5.08%.
In the case of CCOP(=O)(OCC)C(Nc1cccc(C)c1)c1ccc(F)cc1 (centres undefined), the inhibition is reported as -2.54%.
O=C(/C=C/c1cnc2ccccc2n1)NC1CCCCCC1 gave an inhibition of 2.73%.
COc1cc(C2C(C(=O)c3ccco3)=C(O)C(=O)N2c2cc(C)on2)ccc1OCc1ccccc1 (centres undefined) showed an inhibition of 2.64%.
In the case of Cc1cccc(N(CC(=O)N=Nc2c(O)[nH]c3ccccc23)S(C)(=O)=O)c1C, the inhibition is reported as 15.7%.
In the case of CC1(C)C2CCC1(CS(=O)(=O)NCCc1c[nH]c3ccccc13)C(=O)C2 (centres undefined), the inhibition is reported as -7.05%.
Oc1ccc(C2Nc3cccc4cccc(c34)N2)cc1 showed an inhibition of 3.2%.
With Cc1cccc(C(=O)Nc2ccccc2-c2nnn(CC(=O)Nc3ccc4c(c3)OCCO4)n2)c1 the inhibition was 59.1% (active).
In the case of COc1ccc2sc(N(CCCN(C)C)C(=O)c3ccc(S(=O)(=O)N(C)C4CCCCC4)cc3)nc2c1, the inhibition is reported as -0.457%.
